Structures are written as SMILES. Activity calls are given as the source filed them. How the source made its calls: active means hit-call score of the fitted dose curve at least 0.9, where 1 is the maximum; inactive means score below 0.9.

One may read the AC50 as the concentration at which the activity in the assay is half-maximal.

Chain of human Opioid Receptor NOP (ORL1) Agonism, OPRL1 (gene 4987) (P41146 whole entry, looked up): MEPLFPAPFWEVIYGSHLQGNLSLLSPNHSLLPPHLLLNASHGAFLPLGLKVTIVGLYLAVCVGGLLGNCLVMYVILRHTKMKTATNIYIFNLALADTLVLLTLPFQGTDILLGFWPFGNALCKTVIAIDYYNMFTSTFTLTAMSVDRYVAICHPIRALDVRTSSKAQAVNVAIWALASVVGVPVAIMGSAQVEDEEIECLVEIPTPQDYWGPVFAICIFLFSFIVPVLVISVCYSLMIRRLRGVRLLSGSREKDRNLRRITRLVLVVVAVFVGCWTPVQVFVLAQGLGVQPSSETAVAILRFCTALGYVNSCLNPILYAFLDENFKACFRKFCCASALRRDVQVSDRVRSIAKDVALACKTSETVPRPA

In this experiment the target is human Opioid Receptor NOP (ORL1) Agonism, OPRL1 (gene 4987) (UniProt P41146). The experiment can be described thus: ERF_FR_GPCR_hOPRL1: Eurofins (ERF) G Protein-Coupled Receptor (GPCR) Radioligand Binding LeadHunter Assay for human Opioid Receptor NOP (ORL1) Agonism. How it is done:
ERF_FR_GPCR_hOPRL1 is a biochemical, single-readout assay that uses extracted gene-proteins in a cell-free assay. Measurements were taken 1 hour after chemical dosing in a 96-well plate. See NOP (ORL1) Human Opioid GPCR Binding (Agonist Radioligand) Assay, Cerep.ERF_FR_GPCR_hOPRL1 is an assay component calculated from the ERF_FR_GPCR_hOPRL1 assay. It is designed to measure radioligand binding using a type of binding reporter as detected by scintillation counting with radiometry technology.Data from the assay component ERF_FR_GPCR_hOPRL1 was analyzed at the assay endpoint, ERF_FR_GPCR_hOPRL1, in the positive analysis fitting direction relative to DMSO as the negative control and baseline of activity. Using a type of binding reporter, gain-of-signal activity can be used to understand changes in binding as they relate to gene OPRL1. To generalize the intended target to other relatable targets, this assay endpoint is annotated to the gpcr intended target family, where the subfamily is opioid.
Human cells are incubated for 60 minutes at room temprature with [3H]nociceptin ligand (0.1 nM) and Nociceptin as control inhibitor. Test Sample Requirements: Minimum for 1) Screen: 60 ul of 10 mM stock -OR- 1 mg (pre-weighed) for 10 uM final testing. 2) Dose Response: 90 ul of 10 mM stock -OR- 1 mg (pre-weighed) for a top concentration at 10 uM.
With `COc1cc(CCC(=O)CC(=O)CCc2ccc(O)c(OC)c2)ccc1O`, the compound was called inactive. In the case of `COc1cc(/C=C/C(=O)CC(=O)/C=C/c2ccc(O)c(OC)c2)ccc1O`, the AC50 was 5 µM (active). Still for that read-out and setting: for `O=C(/C=C/c1ccc(O)cc1)CC(=O)/C=C/c1ccc(O)cc1` the value was 3.86 µM (active). With `CCCCC[C@H](O)CC(=O)CCc1ccc(O)c(OC)c1`, the outcome was inactive.

The record behind these values is PubChem BioAssay AID2284169 (EPA ToxCast).
